# Measured values from PubChem BioAssay AID1210 (NMMLSC, 2008).
# The source made the active and inactive calls.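 Rule for the calls: active = blocks over 70% of labeled estradiol binding at 10 µM, or over a set limit at 100 nM; inactive = the rest.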
# Target: Estrogen receptor beta (Homo sapiens) (UniProt Q92731)
# Assay: displacement of fluorescent estrogen from ERbeta – cell-based, Cos7 ERbeta-GFP, flow cytometry, primary screen (AID 1210);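 note: 0% = DMSO vehicle wells and 100% = complete loss of labeled estradiol signal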
# Conditions: fluorescent estrogen binding, stronger effect = higher value
# [1] = ligand binding inhibition, at 0.1 µM
# Chain of Estrogen receptor beta (Homo sapiens) (Q92731 whole entry, looked up): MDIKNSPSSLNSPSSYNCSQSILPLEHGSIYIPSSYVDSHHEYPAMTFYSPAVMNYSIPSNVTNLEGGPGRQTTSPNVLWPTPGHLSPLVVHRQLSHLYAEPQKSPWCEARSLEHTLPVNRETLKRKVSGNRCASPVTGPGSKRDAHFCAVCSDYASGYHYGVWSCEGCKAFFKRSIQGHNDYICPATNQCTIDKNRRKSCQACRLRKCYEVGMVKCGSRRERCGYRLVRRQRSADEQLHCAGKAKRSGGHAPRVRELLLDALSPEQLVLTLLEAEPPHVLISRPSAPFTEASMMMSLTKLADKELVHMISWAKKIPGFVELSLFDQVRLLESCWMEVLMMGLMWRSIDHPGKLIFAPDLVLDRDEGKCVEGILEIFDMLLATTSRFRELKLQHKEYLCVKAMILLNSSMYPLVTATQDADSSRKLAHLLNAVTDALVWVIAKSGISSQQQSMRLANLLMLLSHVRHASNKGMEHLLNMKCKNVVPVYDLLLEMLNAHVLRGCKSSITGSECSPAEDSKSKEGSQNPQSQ
Structure (SMILES),inhibition (at 10 µM),inhibition [1]
CCCCn1c(=O)[nH]c2nc3cc(N)ccc3nc2c1=O,31% (inactive),16%
Cc1nn(-c2ccc(Cl)cc2)c2sc(C(=O)N3CCN(c4ccccn4)CC3)cc12,50% (inactive),40%
O=C(Cc1cccs1)Nc1nncs1,26% (inactive),16%
CC(=O)c1cccc(NC(=O)Cc2cccs2)c1,11% (inactive),23%
CC1CC(C(F)(F)C(F)(F)F)n2nc(C(=O)O)cc2N1 (stereo not given),58% (inactive),27%
C/C(N)=C(/C#N)C(=O)CSc1nnnn1-c1ccc(C)cc1,27% (inactive),57%
CCOC(=O)C1CCCN(C(=O)c2cc3ncc(Br)cn3n2)C1 (stereo not given),0% (inactive),26%
COc1ccc(N=C2NC(=O)S/C2=C\c2ccc(N(C)C)cc2)cc1,59% (inactive),4%
O=C1NCCCC2c3cc(O)c4ccccc4c3OC12N1CCCCC1 (stereo not given),56% (inactive),27%
C[C@]12CC[C@@H]3c4ccc(O)cc4[C@@H](O)C[C@H]3[C@@H]1CC[C@@H]2O,74% (active),56%
CC(=O)Nc1ccc(OC(=O)CC2SC(=O)NC2=O)cc1 (stereo not given),59% (active),66%
COc1ccc(N2Cc3cccc(C(=O)O)c3C2=O)cc1,42% (inactive),32%
Cc1cc(C)n2nc(SCc3cc(=O)oc4cc(O)ccc34)nc2n1,19% (inactive),19%
O=C(Nc1ccccc1N1CCOCC1)c1cc(-c2ccco2)nc2ccccc12,56% (inactive),28%
O=C(Cn1nnc(-c2ccc3c(c2)OCO3)n1)NCc1ccco1,46% (inactive),24%
O=C(Cc1cn2ccsc2n1)OCc1nc2ccccc2s1,58% (inactive),24%
O=C1C(c2ccnc3ccccc23)=C(O)c2ccccc21,60% (inactive),18%
COc1cccc(C(=O)NC2CCN(C(=O)N3c4ccccc4Sc4ccccc43)CC2)c1,43% (inactive),17%

Structure (SMILES),inhibition (at 10 µM),inhibition [1]
Cc1cc(C(=O)O)ccc1-n1c(C)ccc1C,69% (inactive),49%
Cc1cc(Cl)ccc1OCC(=O)OC(C)C(=O)N(C)C (stereo not given),35% (inactive),12%
CCCN(CCC)S(=O)(=O)c1ccc(NC(=O)Cc2cccs2)cc1,46% (inactive),20%
Nc1ccc(-c2cc(-c3ccc(N)cc3)nc(-c3ccccc3)n2)cc1,43% (inactive),29%
Cn1ccnc1SCC(=O)Nc1ccc2nc(SCC(=O)NC3CC3)sc2c1,46% (inactive),38%
O=C(CSc1ccc(Cl)cc1)c1ccco1,14% (inactive),53%
CCOc1ccc2nc(NC(=O)CCC(=O)c3cccs3)sc2c1,29% (inactive),33%
O=C1/C(=C\c2ccco2)SC(=S)N1c1ccc(O)cc1,77% (active),27%
O=C(O)c1cc(Cl)c2c(c1)[C@@H]1C=CC[C@@H]1[C@H](c1ccc(S(=O)(=O)N3CCOCC3)cc1)N2,45% (inactive),8%
Oc1ccccc1-c1nnc(SCCN2CCOCC2)n1Cc1ccccc1,32% (inactive),41%
CC1(N2CCOCC2)CC2(O)C(=[N+]1[O-])CCc1nonc12 (stereo not given),49% (inactive),62%
COc1ccc(NC(=O)CSc2nc3ccccc3c3nc4ccccc4n23)cc1,38% (inactive),44%
COc1ccc(CNC(=O)COC(=O)c2cc(-c3ccco3)nc3ccccc23)cc1,18% (inactive),8%
Oc1ccc(-c2csc(-c3c[nH]c4ccccc34)n2)c(O)c1,81% (active),29%
Nc1ccc2nc(CN3CCOCC3)[nH]c2c1,6% (inactive),47%
O=c1[nH]c(N/N=C/c2ccc(O)cc2)nc2ccccc12,34% (inactive),13%
Cc1nc2sccn2c1-c1nc(-c2cc3ccccc3o2)cs1,43% (inactive),9%
